# This is part of a sample that, as a whole, favours compounds with a hit. Of some 83,000 tested, about 20% had one in any assay.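 Values shown are percent growth following 48 h exposure of cells in 96-well plates to a single concentration of compound; below 10 was considered active.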 A number with no mark means an inactive call. Active and inactive are the calls of the source.
# What was measured:
# Test in all cases: NCI-60 one-dose screen, 48 h (100 = growth as untreated, 0 = no growth, -100 = all killed)
# NCI-H23 lung = test system: NCI-H23 lung
# NCI-H226 lung = test system: NCI-H226 lung
# HOP-62 NSCLC = test system: HOP-62 NSCLC
# NCI-H460 lung = test system: NCI-H460 lung
# HOP-92 NSCLC = test system: HOP-92 NSCLC
# NCI-H522 lung = test system: NCI-H522 lung
# A549/ATCC NSCLC = test system: A549/ATCC NSCLC
# 786-0 renal = test system: 786-0 renal
# COLO 205 colon = test system: COLO 205 colon
# DU-145 prostate = test system: DU-145 prostate
# K-562 leukemia = test system: K-562 leukemia
# MALME-3M melanoma = test system: MALME-3M melanoma
# MDA-MB-231 breast = test system: MDA-MB-231 breast
# RXF 393 renal = test system: RXF 393 renal
# SF-268 CNS = test system: SF-268 CNS
# SF-295 CNS = test system: SF-295 CNS
# SF-539 CNS = test system: SF-539 CNS
# UACC-257 melanoma = test system: UACC-257 melanoma
# NCI-H322M lung = test system: NCI-H322M lung
# M14 melanoma = conditions: 10 µM unless noted
structure (smiles),measurement,setting,value
CCCCCCCCCCCCCCCc1ccc(Cl)c(O)c1Cl (tested in a mixture with another compound),growth,NCI-H23 lung; 0.25 µM,19.1%
same,growth,NCI-H23 lung; 10 µM,88.8%
same,growth,NCI-H226 lung; 0.25 µM,5.35% (active)
same,growth,NCI-H226 lung; 10 µM,93.6%
same,growth,HOP-62 NSCLC; 0.25 µM,19%
same,growth,HOP-62 NSCLC; 10 µM,97.5%
same,growth,NCI-H460 lung; 0.25 µM,5.78% (active)
same,growth,NCI-H460 lung; 10 µM,104%
same,growth,HOP-92 NSCLC; 0.25 µM,17.5%
same,growth,HOP-92 NSCLC; 10 µM,105%
same,growth,NCI-H522 lung; 0.25 µM,12.1%
same,growth,NCI-H522 lung; 10 µM,83.1%
same,growth,A549/ATCC NSCLC; 0.25 µM,38.5%
same,growth,A549/ATCC NSCLC; 10 µM,71.9%
same,growth,786-0 renal; 0.25 µM,15.6%
same,growth,786-0 renal; 10 µM,107%
same,growth,COLO 205 colon; 0.25 µM,49.3%
same,growth,COLO 205 colon; 10 µM,114%
same,growth,DU-145 prostate; 0.25 µM,18.4%
same,growth,DU-145 prostate; 10 µM,106%
same,growth,K-562 leukemia; 0.25 µM,30.5%
same,growth,K-562 leukemia; 10 µM,92.3%
same,growth,MALME-3M melanoma; 0.25 µM,22.7%
same,growth,MALME-3M melanoma; 10 µM,100%
same,growth,MDA-MB-231 breast; 0.25 µM,59.1%
same,growth,MDA-MB-231 breast; 10 µM,97.9%
same,growth,RXF 393 renal; 0.25 µM,60.3%
same,growth,RXF 393 renal; 10 µM,106%
same,growth,SF-268 CNS; 0.25 µM,31.4%
same,growth,SF-268 CNS; 10 µM,94.9%
same,growth,SF-295 CNS; 0.25 µM,29.1%
same,growth,SF-295 CNS; 10 µM,109%
same,growth,SF-539 CNS; 0.25 µM,15.9%
same,growth,SF-539 CNS; 10 µM,103%
same,growth,UACC-257 melanoma; 0.25 µM,52.1%
same,growth,UACC-257 melanoma; 10 µM,80.7%
CC(C)(C)c1cc(NC(=O)Cc2ccc(-c3cnc4cc(-c5cnn(CCN6CCOCC6)c5)ccc4n3)cc2)no1,growth,NCI-H23 lung; 10 µM,26.4%
same,growth,NCI-H23 lung; 30 µM,27.3%
same,growth,NCI-H226 lung; 10 µM,10%
same,growth,NCI-H226 lung; 30 µM,13.7%
same,growth,NCI-H322M lung; 10 µM,24.9%
same,growth,NCI-H322M lung; 30 µM,26.1%
same,growth,HOP-62 NSCLC; 10 µM,17.1%
same,growth,HOP-62 NSCLC; 30 µM,34.4%
same,growth,NCI-H460 lung; 10 µM,11%
same,growth,NCI-H460 lung; 30 µM,13%
same,growth,HOP-92 NSCLC; 10 µM,-3.35% (active)
same,growth,HOP-92 NSCLC; 30 µM,-10.6% (active)
same,growth,NCI-H522 lung; 10 µM,20%
same,growth,NCI-H522 lung; 30 µM,27%
same,growth,786-0 renal; 10 µM,18%
same,growth,786-0 renal; 30 µM,21.7%
same,growth,COLO 205 colon; 10 µM,9.61% (active)
same,growth,COLO 205 colon; 30 µM,20.5%
same,growth,DU-145 prostate; 10 µM,23.7%
same,growth,DU-145 prostate; 30 µM,19.8%
same,growth,K-562 leukemia; 10 µM,2.41% (active)
same,growth,K-562 leukemia; 30 µM,-1.34% (active)
same,growth,MALME-3M melanoma; 10 µM,-5.96% (active)
same,growth,MALME-3M melanoma; 30 µM,-9.19% (active)
same,growth,MDA-MB-231 breast; 10 µM,9.54% (active)
same,growth,MDA-MB-231 breast; 30 µM,14.9%
same,growth,RXF 393 renal; 10 µM unless noted,-20.5% (active)
same,growth,SF-268 CNS; 10 µM,19.9%
same,growth,SF-268 CNS; 30 µM,24.7%
same,growth,SF-295 CNS; 10 µM,21.4%
same,growth,SF-295 CNS; 30 µM,15.4%
same,growth,SF-539 CNS; 10 µM,-5.64% (active)
same,growth,SF-539 CNS; 30 µM,-9.45% (active)
same,growth,UACC-257 melanoma; 10 µM,27.1%
same,growth,UACC-257 melanoma; 30 µM,31%
same,growth,M14 melanoma,15%
